Laboratory results reported in the supplement of paper PMC9446081.
In all, about 39,000 compounds went through this assay and about 220 (0.56%) showed activity. This is one part of a sample in which actives are shown more often than they occur.

tested on: Escherichia coli K-12 BW25113; assay: relative growth (OD600 normalised to plate interquartile mean) (fraction); higher = less growth inhibition, active = 0.2 or less; conditions: 50 µM; LB; incubation time: overnight (16-24 h)
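Note: Wild-type cells incubated without shaking, value is the mean of two biological replicates.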

SMILES	relative growth
NCCn1cccn1	1.01 (inactive)
CN(C)C(=O)C[C@H]1C=C[C@H](NC(=O)C2CCOCC2)[C@H](CO)O1	1.01 (inactive)
C[C@H](CO)N1C[C@H](C)[C@H](CN(C)S(=O)(=O)c2ccccc2F)Oc2ncc(C#Cc3ccccc3F)cc2C1=O	0.997 (inactive)
CCn1cc(C(=O)O)c(=O)c2cc(F)c(N3CCNCC3)nc21	0.049 (active)
O=C(C[C@@H]1CC[C@H]2[C@@H](COC[C@H](O)CN2C(=O)c2ccccc2F)O1)N1CCN(c2ccccc2)CC1	0.976 (inactive)
CS(=O)(=O)N(CCC#N)Cc1ccco1	1 (inactive)
COCCOC(=O)N1C(=O)[C@@]2(c3cc(C#Cc4ccc(OC)cc4)ccc31)[C@H](C(=O)N1CCN(c3ncccn3)CC1)[C@H]1C(=O)O[C@H](c3ccccc3)[C@H](c3ccccc3)N1[C@@H]2c1ccccc1OCCO	1.07 (inactive)
COC(=O)C(=C1OC(=O)C(c2ccccc2)=C1O)c1ccccc1	0.951 (inactive)
CC1=C(C(=O)O)N2C(=O)[C@@H](NC(=O)[C@H](N)c3ccc(O)cc3)[C@H]2SC1	1.06 (inactive)
CN(C)CCC=C1c2ccccc2COc2ccccc21.Cl	1.03 (inactive)
CC(C)CCCC(=O)N[C@@H](CCNCS(=O)(=O)O)C(=O)N[C@H](C(=O)N[C@@H](CCNCS(=O)(=O)O)C(=O)N[C@H]1CCNC(=O)[C@H]([C@@H](C)O)NC(=O)[C@H](CCNCS(=O)(=O)O)NC(=O)[C@H](CCNCS(=O)(=O)O)NC(=O)[C@H](CC(C)C)NC(=O)[C@H](CC(C)C)NC(=O)[C@H](CCNCS(=O)(=O)O)NC1=O)[C@@H](C)O	0.0299 (active)
Cc1cn2nc([C@@H]3CCCCN3C(=O)c3cc(Cl)ccc3NS(C)(=O)=O)cc2nc1N1CC[C@H](N)C1	0.981 (inactive)
COC(=O)CCC(C)C1CCC2C3C(O)CC4CC(O)CCC4(C)C3CC(O)C12C (stereo not drawn)	1.03 (inactive)
C[C@@H]1CCCCO[C@H](CN(C)S(=O)(=O)c2ccccc2)[C@H](C)CN([C@@H](C)CO)C(=O)c2cc(NC(=O)Nc3ccc(C(F)(F)F)cc3)ccc2O1	1 (inactive)
COc1ccc(S(=O)(=O)Nc2ccc3c(c2)C(=O)N([C@@H](C)CO)C[C@H](C)[C@H](CN(C)S(=O)(=O)c2ccc(C)cc2)O3)cc1	1.01 (inactive)
CCOC(=O)CCC(=O)O[C@H]1[C@H](O[C@@H]2[C@@H](C)[C@H](O[C@H]3C[C@@](C)(OC)[C@@H](O)[C@H](C)O3)[C@@H](C)C(=O)O[C@H](CC)[C@@](C)(O)[C@H](O)[C@@H](C)C(=O)[C@H](C)C[C@@]2(C)O)O[C@H](C)C[C@@H]1N(C)C	0.0544 (active)
C[C@@H]1CN([C@H](C)CO)C(=O)c2cccc(NC(=O)C3CCOCC3)c2O[C@H]1CN(C)Cc1ccc(-c2ccccc2)cc1	1 (inactive)
C[N+]1(C)C2CCC1CC(OC(=O)C(O)c1ccccc1)C2.[Br-] (stereo not drawn)	0.924 (inactive)
NCC1OC(OC2C(CO)OC(OC3C(O)C(N)CC(N)C3OC3OC(CO)C(O)C(O)C3N)C2O)C(N)C(O)C1O.O=S(=O)(O)O (stereo not drawn)	0.915 (inactive)
O=C(CN1CCOCC1)N/N=C/c1ccc([N+](=O)[O-])o1	0.801 (inactive)
C[C@@H]1CN([C@@H](C)CO)C(=O)Cc2cc(NC(=O)C3CCCCC3)ccc2O[C@H]1CN(C)C(=O)Nc1cccc2ccccc12	1.01 (inactive)

SMILES	relative growth
CCCNC(=O)N1C[C@H](C)[C@H](OC)CN(C)C(=O)c2ccc(NS(=O)(=O)CC(F)(F)F)cc2OC[C@H]1C	0.974 (inactive)
COC(=O)[C@@H](NC(=O)c1cccc(NC=O)c1O)[C@@H](C)O	1.04 (inactive)
CC1CCC2(C)C(C=O)=CCCC2C1(C)CC1OC(O)C(=O)C12CO2 (stereo not drawn)	0.0462 (active)
Cn1c(=O)cnn(CCCCN2CCN(c3ncccn3)CC2)c1=O	0.987 (inactive)
C[C@@H]1CN([C@@H](C)CO)C(=O)c2cccc(NC(=O)C3CCOCC3)c2O[C@@H]1CN(C)C(=O)Nc1ccc2c(c1)OCO2	1.01 (inactive)
C[C@H]1c2cccc(O)c2C(=O)C2=C(O)[C@]3(O)C(=O)[C@@H](C(N)=O)C(=O)[C@@H](N(C)C)[C@@H]3[C@@H](O)[C@@H]21	0.0376 (active)
COc1oc(C(=O)NC2CCCCC2)c(-c2ccc(Cl)cc2)c1S(=O)(=O)c1cccc(Cl)c1	0.914 (inactive)
O=C1OC(=O)[C@H]2[C@@H]1[C@H]1CC[C@H]2O1	0.16 (active)
CN1CCN(CC(=O)N2c3ccccc3C(=O)Nc3cccnc32)CC1.Cl.Cl	1.08 (inactive)
Cc1oc(=O)oc1CN1CCN(c2cc3c(cc2F)c(=O)c(C(=O)O)c2n3C(C)S2)CC1 (stereo not drawn)	0.0438 (active)
Cc1ccc(S(=O)(=O)N(C)C[C@@H]2Oc3ccc(NS(=O)(=O)c4cccs4)cc3CC(=O)N([C@H](C)CO)C[C@H]2C)cc1	1 (inactive)
CC1c2cccc(O)c2C(=O)C2=C(O)C3(O)C(=O)C(C(N)=O)=C(O)C(N(C)C)C3C(O)C21.Cl (stereo not drawn)	0.0595 (active)
C[C@@H]1CN([C@H](C)CO)C(=O)c2cccc(NS(=O)(=O)c3ccc(F)cc3)c2O[C@@H]1CN(C)S(=O)(=O)c1cn(C)cn1	0.99 (inactive)
COc1ccc(S(=O)(=O)N(C)C[C@@H]2Oc3ncc(C#Cc4ccc(F)cc4)cc3C(=O)N([C@H](C)CO)C[C@@H]2C)cc1	1.05 (inactive)
C[C@H](CO)N1C[C@H](C)[C@H](CN(C)CC2CC2)Oc2ccc(NS(=O)(=O)c3cn(C)cn3)cc2CC1=O	0.99 (inactive)
CC1=C(C(=O)O)N2C(=O)C(NC(=O)C(N)C3=CCC=CC3)C2SC1 (stereo not drawn)	1.07 (inactive)
C[C@H](CO)N1C[C@H](C)[C@@H](CN(C)S(C)(=O)=O)OCc2cnnn2CCCC1=O	1.07 (inactive)
C[C@H]1CC/C=C\[C@H]2O[C@@]34C=CCN(c5ccc6ccccc6c5)C(=O)[C@H]3N(CCO)C(=O)[C@@H]4[C@@H]2C(=O)O1	0.983 (inactive)
CC[C@@H](C)CCCC(=O)N[C@@H](CCN)C(=O)N[C@H](C(=O)N[C@@H](CCN)C(=O)N[C@H]1CCNC(=O)[C@H]([C@@H](C)O)NC(=O)[C@H](CCN)NC(=O)[C@H](CCN)NC(=O)[C@H](CC(C)C)NC(=O)[C@@H](CC(C)C)NC(=O)[C@H](CCN)NC1=O)[C@@H](C)O	0.262 (inactive)
N[C@@H](C(=O)N[C@@H]1C(=O)N2C(C(=O)O)=C(Cl)CS[C@H]12)c1ccccc1	0.0303 (active)
CCC(=O)Nc1ccc2c(c1)C(=O)N(C)C[C@H](OC)[C@H](C)CN(C(=O)CN1CCOCC1)[C@H](C)CO2	0.974 (inactive)

SMILES	relative growth
CC1=C(C(=O)O)N2C(=O)C(NC(=O)C(N)c3ccccc3)C2SC1 (stereo not drawn)	1.03 (inactive)
CC(C)(C)[S@](=O)N1Cc2cc(C(=O)N3CCCCC3)nc(-c3cccc(-c4ccc(C#N)cc4)c3)c2[C@@H]1CCO	1 (inactive)
CN(C)CCCNC(=O)C[C@@H]1CC[C@@H]2[C@H](COc3ccc(NS(C)(=O)=O)cc3C(=O)N2C)O1	1 (inactive)
CN(C)C1C(O)=C(C(N)=O)C(=O)C2(O)C(O)=C3C(=O)c4c(O)cccc4C(C)(O)C3CC12.Cl (stereo not drawn)	0.056 (active)
C[C@H]1CN([C@@H](C)CO)C(=O)CCCn2cc(nn2)CO[C@@H]1CN(C)S(=O)(=O)c1cccc(C#N)c1	0.987 (inactive)
CO[C@@H]1CN(C)C(=O)c2cc(NS(=O)(=O)c3cn(C)cn3)ccc2OC[C@@H](C)N(Cc2cccc(F)c2)C[C@@H]1C	1.02 (inactive)
CCOC(=O)c1c[nH]c(CC(C)=O)nc1=O	0.999 (inactive)
CC1=C(C(=O)O)N2C(=O)[C@H](NC(=O)[C@@H](N)c3ccccc3)[C@H]2SC1	1.02 (inactive)
C[C@H]1CN([C@@H](C)CO)C(=O)c2cccc(NS(=O)(=O)c3ccccc3)c2O[C@H]1CN(C)S(C)(=O)=O	0.967 (inactive)
Cc1noc(C)c1NC(=O)N(C)C[C@H]1OCCCC[C@@H](C)Oc2ccc(NS(=O)(=O)c3ccccc3)cc2C(=O)N([C@@H](C)CO)C[C@H]1C	1.01 (inactive)
C[C@@H]1CN([C@H](C)CO)C(=O)c2cc(NC(=O)Nc3ccc(F)cc3)ccc2O[C@@H](C)CCCCO[C@H]1CN(C)C(=O)C1CCCCC1	1.01 (inactive)
O=[N+]([O-])c1ccc(O)c2ncccc12	0.0542 (active)
CN(C)CCCNC(=O)C[C@@H]1CC[C@@H]2[C@@H](COc3ccc(NC(=O)c4cccc(F)c4)cc3C(=O)N2C)O1	0.965 (inactive)
C[C@H]1CN([C@@H](C)CO)C(=O)Cc2cc(NC(=O)NC3CCCCC3)ccc2O[C@H]1CN(C)Cc1ccc(Oc2ccccc2)cc1	1.03 (inactive)
CCOC(=O)CCn1cc(F)c(=O)[nH]c1=O	0.986 (inactive)
CCC1OC(=O)C(C)C(OC2CC(C)(OC)C(O)C(C)O2)C(C)C(OC2OC(C)CC(N(C)C)C2O)C(C)(OC)CC(C)C(=O)C(C)C(O)C1(C)O (stereo not drawn)	0.536 (inactive)
C[C@H]1CCCCO[C@@H](CN(C)C(=O)NC2CCCCC2)[C@@H](C)CN([C@@H](C)CO)C(=O)c2cc(NC(=O)c3ccccc3)ccc2O1	1.03 (inactive)
CN(C)CCC=C1c2ccccc2CCc2ccccc21.Cl	0.976 (inactive)
Nc1nc(/C(=N/O)C(=O)N[C@@H]2C(=O)N3C(C(=O)O)=C(/C=C4\CCN([C@@H]5CCNC5)C4=O)CS[C@H]23)ns1	0.0367 (active)
C[C@@H]1CN([C@H](C)CO)C(=O)Cc2cc(NC(=O)CCCCCC(=O)Nc3ccccc3N)ccc2O[C@H]1CN(C)C(=O)Nc1cccc2ccccc12	0.963 (inactive)
Cc1cc(C)n(CCNC(=O)[C@H]2CCCN(c3cccc4c3C(=O)N(Cc3ccc5c(c3)OCO5)C4=O)C2)n1	0.993 (inactive)
